{"source": "PubChem BioAssay (NCATS)", "note": "The source made the active and inactive calls. The call rests on the fitted dose curve; in most records, active means well fitted curve in the direction sought with a large enough effect; inconclusive means small, poorly fitted or top-dose-only effect, or another doubt; inactive means no such curve, though single readings can be large or run the other way. Square brackets hold non-standard residues; d marks the D form. Peptide text beside a SMILES is read from it. ξ: configuration not given here. ξL = CC(C)CC(N)C(=O)O", "data": [{"assay": "Inflammasome Signaling qHTS Counterscreen: IL-1-beta AlphaLISA counterscreen against the NCATS CANVASS Library (AID 1347381);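 further: cell-free check with purified IL-1β in medium and no THP-1 cells; 0% is about no effect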", "settings": "Purified IL-1beta AlphaLISA signal interference counterscreen; series mostly up to 57.5 µM; activity change, negative = inhibition: at the top concentration", "excerpt": "Natural products and their derivatives continue to be wellsprings of nascent therapeutic potential. However, many laboratories have limited resources for biological evaluation, leaving their previously isolated or synthesized compounds largely or completely untested. To address this issue, the Canvass library of natural products was assembled (https://tripod.nih.gov/canvass), in collaboration with academic and industry researchers, for quantitative high-throughput screening (qHTS) across a diverse set of cell-based and biochemical assays. The pure (>85% purity by liquid chromatography/mass spectrometry [LC/MS]) Canvass library of 346 natural products were submitted by 45 academic laboratories and companies around the world. We collected pure natural products to circumvent deconvolution and structure elucidation due to time and resource limitations. The library was formatted into 1536-well plates and evaluated in 50 qHTS (in an 11-pnt concentration series) bioassays with broad scope of disease-relevant mechanisms. The resulting data set from 50 different assays was then systematically analyzed to identify overall trends and specific natural products with interesting biological activities. Reported herein are the results of each individual qHTS and their corresponding assay protocol. A qHTS assay, based on AlphaLISA technology, was developed to screen the NCATS CANVASS library to look for novel inflammasome inhibitors. The assay detects IL-1B using AlphaLISA anti-IL-1B acceptor and donor beads. Human THP-1 cells were incubated with Canvass compound for 1 hr, followed by stimulation with lipopolysaccharide and ATP to induce inflammasome activation. […] National Center for Advancing Translational Sciences (NCATS), Rockville, MD National Institute of Health (NIH), Bethesda, Maryland\nIL-1-beta-counterscreen qHTS protocol: 1. Four microliter of cell culture media (low control, columns 3-4) with 4 pg purified IL-1-beta (high control; columns 1-2 and 5-48) were dispensed into a 1536-well, solid white, tissue culture-treated assay plates using the BioRapTR dispenser. 2. 23 nL of compounds (in DMSO solution) or vehicle control (DMSO) were pin transferred into the assay plates using the Kalypsis pin-tool equipped with a 1536 well pin heads. 3. 1.5 uL AlphaLISA reagent 1 (6 ug/mL anti-IL-1-beta AlphaLISA acceptor beads + 0.6 nM anti-IL-1-beta biotinylated antibody final concentrations) was added using the BioRapTR dispenser. 4. The assay plates were incubated at room temperature for 1 hour. 5. 1.5 uL of AlphaLISA reagent 2 (24 ug/ml AlphaLISA SA-Donor beads, final concentration) was then added to the assay plates followed by a 30 min in the dark incubation at room temperature. 6. The AlphaLISA signal was read by the EnVision plate reader (PerkinElmer) using a 680 nm excitation and 615 nm emission filters.", "values": [{"smiles": "C[C@@]1(CCC(=O)Nc2c(O)ccc(C(=O)O)c2O)C(=O)C=C[C@]23C[C@H]4C[C@H](O[C@@]4(C)C2)C31", "note": "(stereo not given in full)", "activity change, negative = inhibition": "6.38% (inactive)"}, {"smiles": "C/C=C(/CO)C(=O)O[C@@H]1[C@H](O)[C@@H](C(=O)OC)O[C@@H]2C[C@H]3OC(n4cnc5c(N)ncnc54)[C@H](OC)[C@H]3O[C@@]12O", "note": "(stereo not given in full)", "activity change, negative = inhibition": "2.18% (inactive)"}, {"smiles": "O=c1cc(-c2ccc(O)cc2)oc2cc(O)c([C@@H]3OC(CO)[C@H](O)[C@@H](O)[C@H]3O)c(O)c12", "note": "(stereo not given in full)", "activity change, negative = inhibition": "0.497% (inactive)"}, {"smiles": "Cc1cc(O)cc2c1C(=O)c1c(O)cc(O)cc1C2=O", "activity change, negative = inhibition": "-3.41% (inactive)"}, {"smiles": "C=C1C[C@H]2O[C@@H]3[C@@H]4[C@H](CC[C@@](C)(O)[C@@H]42)[C@H](C)COC3(C)[C@@H](OC(=O)CCCCCCC)CC1=O", "note": "(stereo not given in full)", "activity change, negative = inhibition": "-5.04% (inactive)"}, {"smiles": "CC(C)[C@@H]1CC(=O)c2coc3c2[C@H]1C[C@@H](C)C3=O", "activity change, negative = inhibition": "-4.12% (inactive)"}, {"smiles": "CCC(=O)CCCCC[C@@H]1NC(=O)[C@H]2CCCCN2C(=O)[C@H](C(C)C)NC(=O)[C@H](Cc2cn(OC)c3ccccc23)NC1=O", "activity change, negative = inhibition": "-19.4% (inactive)"}, {"smiles": "O=Cc1ccc2n1C[C@]1(OC2)O[C@H](CO)[C@@H](O)[C@@H]1O", "activity change, negative = inhibition": "-7.65% (inactive)"}, {"smiles": "CC(=O)N[C@H](C)c1nc(/C=C/C=C/C(=O)CC2CC(=O)CC[C@]2(C)O)cs1", "note": "(stereo not given in full)", "activity change, negative = inhibition": "2.56% (inactive)"}, {"smiles": "O=Cc1ccc2n1C[C@]1(C[C@H](O)[C@@H](CO)O1)OC2", "activity change, negative = inhibition": "0.639% (inactive)"}, {"smiles": "CC1=C[C@H]2[C@H]3C(=O)C(c4ccc(O)cc4)=C[C@@]3(c3ccc(O)cc3)[C@@H]1C(=O)[C@]2(C)O", "activity change, negative = inhibition": "-2.39% (inactive)"}, {"smiles": "O=C1CC2OCC=C3CN4C5CC3C2[C@@H]2N1c1ccccc1[C@]52C[C@@H]4C1=C[C@H]2C3CC4N(CC[C@@]45c4ccccc4N(C1=O)[C@@H]25)C/C3=C/CO", "note": "(stereo not given in full)", "activity change, negative = inhibition": "-10.5% (inactive)"}, {"smiles": "C/C1=C/[C@@H](C)[C@H](O)[C@@H](O)/C=C/CC/C=C/C(=O)O[C@@H]1[C@H](C)C(=O)CCCC1CC(=O)NC(=O)C1", "activity change, negative = inhibition": "4.18% (inactive)"}, {"smiles": "C/C(=C\\[C@@H](C)CC/C=C/CC/C=C/C(=O)O)[C@@H](O)[C@H](C)C(=O)CCCC1CC(=O)NC(=O)C1", "activity change, negative = inhibition": "5.99% (inactive)"}, {"smiles": "C=C1CC[C@@H](Br)C(C)(C)[C@]12CC=C(C)C(=O)C2", "activity change, negative = inhibition": "-2.91% (inactive)"}, {"smiles": "CC[C@@H](C)[C@H]1NC(=O)C(CC(C)C)NC(=O)[C@@H](CC(C)C)NC(=O)[C@H](Cc2c[nH]c3ccccc23)NC(=O)CNC(=O)[C@@H](CC(N)=O)NC1=O", "note": "(stereo partly drawn) (cyclo(GW[dL][ξL][dI][dN]))", "activity change, negative = inhibition": "-0.944% (inactive)"}, {"smiles": "C=CC(CCCCC)C1C(=O)NC(=O)C1C(=O)C1C(/C=C/C)C=CC2CC(C(=O)O)CC(C)C21", "note": "(stereo not given)", "activity change, negative = inhibition": "12.4% (inactive)"}, {"smiles": "[C-]#[N+][C@@]12C(=O)[C@@H]3[C@@H](O[C@@]4(C(=O)N(C)c5cccc1c54)C3(C)C)C(=O)[C@@]2(C)C=C", "activity change, negative = inhibition": "-2.34% (inactive)"}, {"smiles": "COC12OC1(C13OC1(OC)C(=O)c1cc4cc(C)oc(=O)c4c(O)c1C3O)C(O)c1c(cc3cc(C)oc(=O)c3c1O)C2=O", "note": "(stereo not given)", "activity change, negative = inhibition": "-1.68% (inactive)"}, {"smiles": "CN1CC[C@@]23c4ccccc4N[C@@H]1[C@@]21CCN(C)[C@@H]3Nc2ccccc21", "activity change, negative = inhibition": "-8.74% (inactive)"}, {"smiles": "CC(C)=CCCC(C)(O)[C@H]1CC=C(C)C(O)C1", "note": "(stereo not given in full)", "activity change, negative = inhibition": "12.1% (inactive)"}, {"smiles": "C/C=C(/C)c1c(Cl)c(OC)c(C)c2c1Oc1c(Cl)c(O)c(Cl)c(C)c1C(=O)O2", "activity change, negative = inhibition": "3.83% (inactive)"}, {"smiles": "CC(CCC[C@]1(C)C(=O)C=C[C@@]23C[C@]4(C)O[C@@H](C[C@@H]4[C@H]2O)C31)C(=O)O", "note": "(stereo not given in full)", "activity change, negative = inhibition": "2.72% (inactive)"}, {"smiles": "C=C[C@]1(C)CC[C@@H]([C@H](C)C(=O)/C=C/C(C)(C)O)O1", "activity change, negative = inhibition": "1.99% (inactive)"}, {"smiles": "C[C@H]1C=C[C@H]2CCCC[C@@H]2[C@H]1C(=O)[C@H]1CC2=C(C(=O)O)CCN2C1=O", "activity change, negative = inhibition": "1.68% (inactive)"}, {"smiles": "CC(=O)Oc1cc2c(c(OC(C)=O)c1C1CCc3cc(Cl)c(Cl)n31)C(=O)n1c-2cc(Cl)c1Cl", "note": "(stereo not given)", "activity change, negative = inhibition": "0.472% (inactive)"}, {"smiles": "C/C=C1/C2=CCCN3C(=O)O[C@H]([C@H]1O)[C@H]23", "activity change, negative = inhibition": "9.38% (inactive)"}, {"smiles": "CC(C)=CCC[C@]1(C)[C@H]2CC(=O)[C@@]3(CO3)[C@@H]1C2", "activity change, negative = inhibition": "-9.8% (inactive)"}, {"smiles": "C=C1[C@@]2(C)CC3C4(C)CCC(O)C(C)(C)C4CCC3(C)[C@]1(C(=O)OC)C(=O)C(C)(O)C2=O", "note": "(stereo not given in full)", "activity change, negative = inhibition": "4.33% (inactive)"}, {"smiles": "CC(C)=CC[C@H]1C[C@@]2(CC=C(C)C)C(=O)[C@](CC=C(C)C)(C(=O)C(C(=O)c3ccccc3)=C2O)C1(C)C", "activity change, negative = inhibition": "1.37% (inactive)"}, {"smiles": "C/C(=C\\[C@H](C)C(=O)CCCC1CC(=O)NC(=O)C1)[C@@H]1OC(=O)/C=C/CC/C=C/[C@H](O)[C@@H](O)[C@@H]1C", "activity change, negative = inhibition": "2.33% (inactive)"}, {"smiles": "COc1cc2c(c(O)c1O)C(=O)c1c(coc1C)C2=O", "activity change, negative = inhibition": "-15.6% (inactive)"}, {"smiles": "C[C@]12CCC[C@](C)(C(=O)O)[C@@H]1CC[C@@]1(C)c3cocc3CC[C@H]21", "activity change, negative = inhibition": "4.08% (inactive)"}, {"smiles": "CC(=O)O[C@H]1c2ccccc2-c2c3c(cc4c2[C@@H]1N(C(C)=O)CC4)OCO3", "activity change, negative = inhibition": "0.101% (inactive)"}, {"smiles": "C/C(=C\\[C@@H](C)CC/C=C/CC/C=C/C(=O)O)[C@H](O)[C@H](C)C(=O)CCCC1CC(=O)NC(=O)C1", "activity change, negative = inhibition": "5.95% (inactive)"}, {"smiles": "CCC(=O)N[C@@H](C[C@H](C)C(Cl)(Cl)Cl)C(=O)N1C(=O)C=C(OC)[C@@H]1C[C@H](C)CCl", "activity change, negative = inhibition": "5.3% (inactive)"}, {"smiles": "C/C(=C\\[C@H](C)C(=O)/C=C/CC1CC(=O)NC(=O)C1)[C@@H]1OC(=O)CCCC/C=C/[C@H](O)[C@@H](O)[C@@H]1C", "activity change, negative = inhibition": "6.81% (inactive)"}, {"smiles": "C/C(=C\\[C@H](C)C(=O)/C=C/CC1CC(=O)NC(=O)C1)[C@@H]1OC(=O)/C=C/CC/C=C/C[C@@H](O)[C@@H]1C", "activity change, negative = inhibition": "2.64% (inactive)"}, {"smiles": "CO[C@H]1[C@@H](OC(=O)/C(C)=C\\[C@@H]2O[C@@H]2[C@H]2O[C@H]2C)[C@H](O)[C@H](OCC23C[C@@H]4[C@H](C)CC[C@H]4C4(C=O)CC2C=C(C(C)C)C34C(=O)O)O[C@@H]1C", "note": "(stereo not given in full)", "activity change, negative = inhibition": "0.0963% (inactive)"}, {"smiles": "COc1ccc([C@@H]2c3cc4c(cc3C[C@H](C)C2C)OCO4)cc1OC", "note": "(stereo not given in full)", "activity change, negative = inhibition": "-4.22% (inactive)"}]}]}
